Results taken from PubChem BioAssay (Tox21).
Several values for one entry are separate records, joined by “and”; a condition that tells them apart may be missing. Equal entries are not always repeated. Results filed as inconclusive are left out. Entries that show only a call come without a potency. Activity calls are given as the source filed them. Unless noted, the call rests on the fitted dose curve; in most records, active means well fitted curve in the direction sought with a large enough effect in the repeat runs; inconclusive means weak or mixed curves; inactive means no such curve, though single readings can be large; an effect the other way counts as inactive or inconclusive.

Assays:
[1] = Human pregnane X receptor (PXR) small molecule agonists, qHTS cell viability counter screen (AID 1346977); further: nearly all actives have a fitted effect of over 50% in size; further: potency means the concentration at half of the fitted maximal effect
Outline: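 In each well, the PXR reporter HepG2 line was checked for viability: CellTiter-Fluor reagent added 23hr post-dosing, fluorescence read after 1hr incubation at 37C.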

[2] = Caspase-3/7 induction in HepG2 cells by small molecules, qHTS assay (AID 1346978); further: nearly all actives have a fitted effect of over 15% in size
Outline: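 Caspase-3/7 induction was measured by Caspase-Glo 3/7 luminescence (30 min, room temperature) after a 17 hr compound exposure of wild-type HepG2 cells seeded at 2,000 per well and pre-incubated 5 hr.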

[3] = Caspase-3/7 induction in CHO-K1 cells by small molecules, qHTS cell viability counter screen (AID 1346979); further: nearly all actives have a fitted effect of over 35% in size; further: potency means the concentration at half of the fitted maximal effect
Outline: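 Following a 5hr settling period, CHO-K1 cells at 1,500 per well received DMSO-dissolved compounds. Cell viability was quantified 16hr later by CellTiter-Fluor fluorescence, measured after 1hr with reagent at 37C.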

[4] = Caspase-3/7 induction in CHO-K1 cells by small molecules, qHTS assay (AID 1346980); further: nearly all actives have a fitted effect of over 15% in size
Outline: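 Luminescent Caspase-Glo 3/7 read (30min, room temperature) quantified apoptosis induction. Cells were wild-type CHO-K1, treated with compound for 17hr at 37 C and 5% CO2.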

[5] = Caspase-3/7 induction in HepG2 cells by small molecules, qHTS cell viability counter screen (AID 1346981); further: nearly all actives have a fitted effect of over 30% in size; further: potency means the concentration at half of the fitted maximal effect
Outline: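 After a 5-hr attachment period at 37 C and 5% CO2, wild-type HepG2 cells received compounds in DMSO. Sixteen hours later CellTiter-Fluor was dispensed and the fluorescent signal quantified after a further hour.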

[6] = target: Nuclear receptor subfamily 1 group I member 2 (Rattus norvegicus) (UniProt Q9R1A7); assay: Rat pregnane X receptor (rPXR) activation by small molecules, qHTS assay (AID 1346983); settings: rPXR luciferase reporter cells, One-Glo luminescence, 24 h; hits give high values; further: nearly all actives have a fitted effect of over 20% in size
Chain of Nuclear receptor subfamily 1 group I member 2 (Rattus norvegicus) (Q9R1A7 whole entry, looked up): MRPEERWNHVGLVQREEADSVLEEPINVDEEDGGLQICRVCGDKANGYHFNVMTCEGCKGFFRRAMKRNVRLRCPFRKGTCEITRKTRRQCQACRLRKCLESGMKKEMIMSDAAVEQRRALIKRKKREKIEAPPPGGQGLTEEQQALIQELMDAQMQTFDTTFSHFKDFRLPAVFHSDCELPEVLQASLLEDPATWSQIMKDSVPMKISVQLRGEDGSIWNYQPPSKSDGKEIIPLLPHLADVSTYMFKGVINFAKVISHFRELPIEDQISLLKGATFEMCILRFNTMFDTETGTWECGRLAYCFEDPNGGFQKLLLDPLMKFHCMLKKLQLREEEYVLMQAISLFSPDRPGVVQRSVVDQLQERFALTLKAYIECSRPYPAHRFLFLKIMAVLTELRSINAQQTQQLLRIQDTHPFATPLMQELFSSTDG
Outline: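 Luminescent readout (One-Glo luciferase, 30 min room temperature) followed 24 hr compound treatment at 37 C of rPXR cells plated 2,000 per well and preincubated 5hr; qHTS format with compounds delivered in DMSO.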

[7] = target: Acetylcholinesterase (Homo sapiens) (UniProt P22303); assay: Acetylcholinesterase (AChE) small molecule antagonists: colormetric cell-based qHTS assay (AID 1347395; calls by dose curve; further: nearly all actives have a fitted effect of over 30% in size)
Chain of Acetylcholinesterase (Homo sapiens) (P22303 whole entry, looked up): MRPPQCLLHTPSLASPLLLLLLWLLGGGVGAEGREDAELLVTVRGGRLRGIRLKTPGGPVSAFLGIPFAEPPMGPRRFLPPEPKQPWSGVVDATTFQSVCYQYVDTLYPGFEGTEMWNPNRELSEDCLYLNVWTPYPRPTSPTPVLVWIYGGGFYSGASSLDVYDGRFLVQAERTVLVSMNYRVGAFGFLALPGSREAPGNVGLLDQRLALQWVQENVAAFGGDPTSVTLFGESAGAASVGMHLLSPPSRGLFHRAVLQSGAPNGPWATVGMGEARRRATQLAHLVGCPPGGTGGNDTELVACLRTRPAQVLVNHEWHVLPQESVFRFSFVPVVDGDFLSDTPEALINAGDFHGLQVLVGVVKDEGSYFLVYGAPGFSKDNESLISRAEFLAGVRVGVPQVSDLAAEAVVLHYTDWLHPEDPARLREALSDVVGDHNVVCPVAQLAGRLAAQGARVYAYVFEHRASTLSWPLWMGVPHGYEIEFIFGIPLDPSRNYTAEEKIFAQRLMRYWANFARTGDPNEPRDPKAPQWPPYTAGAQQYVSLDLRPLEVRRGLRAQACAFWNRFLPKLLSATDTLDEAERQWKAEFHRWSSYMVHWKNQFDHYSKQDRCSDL
Outline: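 After overnight attachment at 37 C, SH-SY5Y cells get 30 min compound exposure; detection cocktail (acetylthiocholine, DTNB) then incubates 90 min at 37 C, and absorbance reflects AChE-generated thiocholine.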

[8] = target: Acetylcholinesterase (Homo sapiens) (UniProt P22303); assay: Acetylcholinesterase (AChE) small molecule antagonists: enzyme-based qHTS assay (AID 1347397; calls by dose curve; further: nearly all actives have a fitted effect of over 55% in size); settings: Potency: AChE enzyme activity inhibition; outcome: AChE enzyme activity inhibition
Outline: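 First, recombinant human AChE (50 mU/mL as dispensed) received test compound or DMSO. Second, plates stood 30 min at room temperature. Third, DTNB and acetylthiocholine were added, followed by 10 min at room temperature and colorimetric detection.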

[9] = target: Acetylcholinesterase (Homo sapiens) (UniProt P22303); assay: Acetylcholinesterase (AChE) small molecule antagonists: fluorescence cell-based qHTS assay (AID 1347398; calls by dose curve; further: nearly all actives have a fitted effect of over 50% in size); settings: Potency: AChE activity; outcome: AChE activity
Outline: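 Homogeneous quantitative HTS format. SH-SY5Y cells seeded at 2,000 per well settle overnight at 37 C. Compound pretreatment runs 30 min (37 C, 5% CO2); substrate/probe mix then reacts 40 min at RT before reading 490/520 nm.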

[10] = target: Cytochrome P450 2C19 (Homo sapiens) (UniProt P33261); assay: Cytochrome P450 Family 2 Subfamily C Member 19 (CYP2C19) small molecule antagonists: luciferase reporter qHTS assay (AID 1671197); further: nearly all actives have a fitted effect of over 65% in size; further: potency means the concentration at half of the fitted maximal effect
Chain of Cytochrome P450 2C19 (Homo sapiens) (P33261 whole entry, looked up): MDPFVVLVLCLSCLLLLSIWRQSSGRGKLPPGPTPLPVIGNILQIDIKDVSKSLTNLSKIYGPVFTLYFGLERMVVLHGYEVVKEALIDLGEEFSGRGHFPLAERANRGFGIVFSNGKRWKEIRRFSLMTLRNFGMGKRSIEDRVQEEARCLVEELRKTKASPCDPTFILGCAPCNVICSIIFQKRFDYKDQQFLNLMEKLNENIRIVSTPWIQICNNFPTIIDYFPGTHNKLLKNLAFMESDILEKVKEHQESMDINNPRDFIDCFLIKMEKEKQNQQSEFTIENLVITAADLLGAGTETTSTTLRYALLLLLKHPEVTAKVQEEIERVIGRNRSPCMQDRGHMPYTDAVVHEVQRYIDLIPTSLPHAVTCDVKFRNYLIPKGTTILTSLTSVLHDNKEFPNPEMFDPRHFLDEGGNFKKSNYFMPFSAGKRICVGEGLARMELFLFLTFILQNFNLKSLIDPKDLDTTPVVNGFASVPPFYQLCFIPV
Outline: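 P450-Glo CYP2C19 system: enzyme-substrate mix with compound 10 min at room temperature, then NADPH regeneration solution, 1 h at 37C. Proluciferin-to-luciferin conversion detected by luminescence after 20 min with detection reagent; ketoconazole as positive control.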

[11] = target: Cytochrome P450 2C9 (Homo sapiens) (UniProt P11712); assay: Cytochrome P450 Family 2 Subfamily C Member 9 (CYP2C9) small molecule antagonists: luciferase reporter qHTS assay (AID 1671198); further: nearly all actives have a fitted effect of over 50% in size; further: potency means the concentration at half of the fitted maximal effect
Chain of Cytochrome P450 2C9 (Homo sapiens) (P11712 whole entry, looked up): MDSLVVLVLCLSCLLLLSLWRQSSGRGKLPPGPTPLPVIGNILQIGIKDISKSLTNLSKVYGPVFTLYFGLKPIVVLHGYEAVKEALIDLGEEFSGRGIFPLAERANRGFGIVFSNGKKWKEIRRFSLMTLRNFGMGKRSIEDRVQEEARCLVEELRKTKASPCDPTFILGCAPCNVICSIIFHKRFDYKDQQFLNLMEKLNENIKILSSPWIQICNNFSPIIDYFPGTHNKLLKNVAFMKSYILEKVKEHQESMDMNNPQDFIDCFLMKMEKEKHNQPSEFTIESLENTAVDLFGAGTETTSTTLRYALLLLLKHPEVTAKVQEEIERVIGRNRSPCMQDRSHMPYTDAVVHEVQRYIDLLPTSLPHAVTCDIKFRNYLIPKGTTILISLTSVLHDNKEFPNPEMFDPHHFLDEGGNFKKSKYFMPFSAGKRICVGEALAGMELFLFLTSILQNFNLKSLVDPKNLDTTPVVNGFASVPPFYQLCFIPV
Outline: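 Enzyme-substrate mix preincubated with compound 10 min at room temperature; reaction started with NADPH regeneration solution, 1 h 37C. Luminescent luciferin product read after 20 min detection reagent.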

[12] = target: Cytochrome P450 1A2 (Homo sapiens) (UniProt P05177); assay: Cytochrome P450 Family 1 Subfamily A Member 2 (CYP1A2) small molecule antagonists: luciferase reporter qHTS assay (AID 1671199); further: nearly all actives have a fitted effect of over 50% in size; further: potency means the concentration at half of the fitted maximal effect
Chain of Cytochrome P450 1A2 (Homo sapiens) (P05177 whole entry, looked up): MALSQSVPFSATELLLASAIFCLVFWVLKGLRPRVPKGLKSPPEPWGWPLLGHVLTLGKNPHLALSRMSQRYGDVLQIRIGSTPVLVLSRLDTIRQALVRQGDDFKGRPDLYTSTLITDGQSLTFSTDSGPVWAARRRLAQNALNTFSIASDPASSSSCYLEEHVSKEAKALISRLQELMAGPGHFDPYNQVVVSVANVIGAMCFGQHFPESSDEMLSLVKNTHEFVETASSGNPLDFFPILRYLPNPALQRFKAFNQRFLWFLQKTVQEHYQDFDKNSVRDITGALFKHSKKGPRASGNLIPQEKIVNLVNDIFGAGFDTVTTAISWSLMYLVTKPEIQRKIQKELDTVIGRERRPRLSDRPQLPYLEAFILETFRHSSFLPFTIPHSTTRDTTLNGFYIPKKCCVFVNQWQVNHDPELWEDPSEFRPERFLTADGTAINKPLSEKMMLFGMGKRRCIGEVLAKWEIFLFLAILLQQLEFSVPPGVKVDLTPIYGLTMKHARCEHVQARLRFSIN
Outline: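 Room-temperature CYP1A2 reaction with proluciferin substrate: compounds added from DMSO, 10 min preincubation, NADPH regeneration for 1 h. Luciferin detection reagent then added; luminescence recorded as RLU.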

[13] = target: Voltage-gated inwardly rectifying potassium channel KCNH2 (Homo sapiens) (UniProt Q12809); assay: Human Ether-a-go-go-Related Gene (hERG) channel small molecule antagonists: fluorescence cell-based qHTS assay (AID 1671200)
Chain of Voltage-gated inwardly rectifying potassium channel KCNH2 (Homo sapiens) (Q12809 whole entry, looked up): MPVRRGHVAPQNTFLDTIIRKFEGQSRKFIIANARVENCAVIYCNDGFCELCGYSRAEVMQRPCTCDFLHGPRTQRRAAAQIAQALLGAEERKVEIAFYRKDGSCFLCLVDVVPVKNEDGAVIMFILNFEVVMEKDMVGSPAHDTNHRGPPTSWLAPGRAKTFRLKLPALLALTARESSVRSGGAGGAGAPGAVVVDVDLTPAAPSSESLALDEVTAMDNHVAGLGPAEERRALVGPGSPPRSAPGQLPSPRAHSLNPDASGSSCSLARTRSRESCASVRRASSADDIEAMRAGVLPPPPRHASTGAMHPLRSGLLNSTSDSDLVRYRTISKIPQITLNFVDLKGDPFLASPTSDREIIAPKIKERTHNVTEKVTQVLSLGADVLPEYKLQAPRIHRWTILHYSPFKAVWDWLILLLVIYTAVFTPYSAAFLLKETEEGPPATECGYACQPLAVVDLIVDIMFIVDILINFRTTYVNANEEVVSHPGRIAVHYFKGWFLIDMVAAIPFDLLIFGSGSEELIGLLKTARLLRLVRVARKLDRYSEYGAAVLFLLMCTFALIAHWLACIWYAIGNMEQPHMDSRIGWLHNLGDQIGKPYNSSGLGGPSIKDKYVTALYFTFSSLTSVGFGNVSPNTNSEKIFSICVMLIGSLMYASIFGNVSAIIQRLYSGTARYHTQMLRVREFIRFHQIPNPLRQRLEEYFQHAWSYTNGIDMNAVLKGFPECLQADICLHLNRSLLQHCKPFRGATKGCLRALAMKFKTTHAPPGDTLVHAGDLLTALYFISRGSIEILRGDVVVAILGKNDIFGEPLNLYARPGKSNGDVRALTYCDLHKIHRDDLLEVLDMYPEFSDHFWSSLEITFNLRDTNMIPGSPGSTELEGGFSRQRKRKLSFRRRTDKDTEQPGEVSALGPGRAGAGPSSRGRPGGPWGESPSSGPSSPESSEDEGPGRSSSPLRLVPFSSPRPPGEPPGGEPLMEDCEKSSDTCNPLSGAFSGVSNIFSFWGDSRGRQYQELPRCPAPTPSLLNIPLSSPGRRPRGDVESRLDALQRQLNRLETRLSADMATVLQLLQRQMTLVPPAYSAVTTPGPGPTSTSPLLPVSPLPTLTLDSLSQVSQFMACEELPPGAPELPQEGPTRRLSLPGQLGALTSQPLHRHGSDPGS
Outline: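 In this thallium-flux screen, overnight-cultured U2OS cells bearing the channel are dye-loaded in darkness for an hour, rested 10 min at room temperature, and then monitored kinetically at 480/540 nm for two minutes post-stimulus.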

[14] = target: Cytochrome P450 2D6 (Homo sapiens) (UniProt P10635); assay: Cytochrome P450 Family 2 Subfamily D Member 6 (CYP2D6) small molecule antagonists: luciferase reporter qHTS assay (AID 1671196); further: nearly all actives have a fitted effect of over 50% in size; further: potency means the concentration at half of the fitted maximal effect
Chain of Cytochrome P450 2D6 (Homo sapiens) (P10635 whole entry, looked up): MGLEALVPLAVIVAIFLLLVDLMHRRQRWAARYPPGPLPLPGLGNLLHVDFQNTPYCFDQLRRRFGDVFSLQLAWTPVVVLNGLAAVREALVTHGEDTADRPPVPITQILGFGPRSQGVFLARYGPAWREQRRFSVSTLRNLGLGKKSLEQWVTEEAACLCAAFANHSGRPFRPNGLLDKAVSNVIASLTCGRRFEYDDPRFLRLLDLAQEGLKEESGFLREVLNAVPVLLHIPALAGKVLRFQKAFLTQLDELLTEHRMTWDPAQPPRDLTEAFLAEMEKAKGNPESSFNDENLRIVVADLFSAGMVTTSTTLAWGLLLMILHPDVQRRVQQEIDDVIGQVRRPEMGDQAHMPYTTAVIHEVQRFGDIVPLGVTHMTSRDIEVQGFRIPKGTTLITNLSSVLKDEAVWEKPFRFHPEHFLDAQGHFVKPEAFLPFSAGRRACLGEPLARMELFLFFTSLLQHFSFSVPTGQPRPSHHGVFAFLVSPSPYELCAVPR
Outline: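 Room-temperature luminescent CYP2D6 activity assay: compound preincubated 10 min with enzyme–substrate mix, NADPH-initiated reaction 1 h, detection reagent 20 min before reading.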

[15] = target: Acetylcholinesterase (Homo sapiens) (UniProt P22303); assay: Acetylcholinesterase (AChE) small molecule antagonists: enzyme-based qHTS assay with human liver microsomes (AID 1347399; calls by dose curve; further: nearly all actives have a fitted effect of over 60% in size); settings: Potency: qHTS inhibition; outcome: qHTS inhibition
Outline: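 Recombinant human AChE (50 mU/mL in the enzyme mix) and human liver microsomes (0.25 mg/mL final) were preincubated with compound and NADPH (0.25 mg/mL final) for 30 min at 37 C. Acetylthiocholine/DTNB was then added; thiocholine was read colorimetrically after 10 min at room temperature.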

[16] = target: Cytochrome P450 3A4 (Homo sapiens) (UniProt P08684); assay: Cytochrome P450 Family 3 Subfamily A Member 4 (CYP3A4) small molecule antagonists: luciferase reporter qHTS assay (AID 1671201); further: nearly all actives have a fitted effect of over 50% in size; further: potency means the concentration at half of the fitted maximal effect
Chain of Cytochrome P450 3A4 (Homo sapiens) (P08684 whole entry, looked up): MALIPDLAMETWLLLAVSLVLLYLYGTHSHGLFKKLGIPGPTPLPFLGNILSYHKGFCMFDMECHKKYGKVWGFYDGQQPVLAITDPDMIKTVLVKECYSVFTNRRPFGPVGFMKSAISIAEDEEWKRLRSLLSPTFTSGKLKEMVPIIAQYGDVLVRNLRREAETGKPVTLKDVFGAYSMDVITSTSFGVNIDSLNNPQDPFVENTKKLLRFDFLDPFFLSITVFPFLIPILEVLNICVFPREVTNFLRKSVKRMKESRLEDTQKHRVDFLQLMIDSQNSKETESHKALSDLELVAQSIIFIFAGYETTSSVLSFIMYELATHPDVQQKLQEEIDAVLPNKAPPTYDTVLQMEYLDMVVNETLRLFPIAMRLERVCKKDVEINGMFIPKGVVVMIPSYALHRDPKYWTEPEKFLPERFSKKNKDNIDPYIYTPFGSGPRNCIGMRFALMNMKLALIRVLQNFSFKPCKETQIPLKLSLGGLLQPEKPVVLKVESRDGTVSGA
Outline: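 CYP3A4 activity was followed with a P450-Glo proluciferin substrate. Test compounds in DMSO were preincubated 10 min; NADPH regeneration then ran 1 h, and light output was read 20 min after detection reagent.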

[17] = target: Nuclear receptor subfamily 1 group I member 2 (Homo sapiens) (UniProt O75469); assay: Human pregnane X receptor (PXR) small molecule agonists, qHTS assay (AID 1346982); further: nearly all actives have a fitted effect of over 35% in size
Outline: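 Tox21 qHTS; PXR-Luc HepG2; compounds pinned from DMSO; 24 hr, 37 C; ONE-Glo luciferase detection, 30 min room temperature.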

[18] = target: Nuclear receptor subfamily 1 group I member 2 (Homo sapiens) (UniProt O75469); assay: CYP3A4 induction through human pregnane X receptor (PXR) by small molecules, qHTS assay (AID 1346984); further: nearly all actives have a fitted effect of over 40% in size
Outline: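 Cells (DPX-2; HepG2 with PXR element plus CYP3A4-promoter luciferase) settled 5hr, then were treated 24hr at 37C. A 3hr, 3uM-final Luciferin-IPA step preceded luminescence measurement with One-Glo.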

[19] = target: Nuclear receptor subfamily 1 group I member 2 (Homo sapiens) (UniProt O75469); assay: Human pregnane X receptor (PXR) activation by small molecules, qHTS assay (AID 1346985); further: nearly all actives have a fitted effect of over 40% in size
Outline: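 DPX-2 cells (HepG2 co-transfected with a PXR response element and a CYP3A4-promoter luciferase construct) were seeded at 2,000 per well, rested 5 hr at 37C, then exposed to DMSO-dissolved compounds for 24 hr. Activation was read as luciferase luminescence.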

SMILES	Potency [1]	Potency [2]	Potency [3]	Potency [4]	Potency [5]	max activation [6]	Potency [7]	Potency [8]	Potency [9]	Potency [10]	Potency [11]	Potency [12]	Potency [13]	Potency [14]	Potency [15]	Potency [16]	Potency [17]	outcome [18]	Potency [19]
O=C1CC[C@@]2(O)[C@H]3Cc4ccc(O)c5c4[C@@]2(CCN3CC2CC2)[C@H]1O5	inactive	inactive	inactive	inactive	inactive	-2.95% (inactive)	inactive	inactive	inactive	inactive	inactive	inactive	inactive	–	–	–	–	–	–
CN(C)c1ccc(N=O)cc1	44.7 µM (active) and 27.3 µM (active)	inactive	7.72 µM (active) and 8.63 µM (active)	inactive	54.6 µM (active) and 61.1 µM (active)	–	inactive	inactive	inactive	5.66 µM (active) and 8.94 µM (active)	35.7 µM (active) and 39.9 µM (active)	35.7 µM (active) and 39.9 µM (active)	–	17.9 µM (active) and 25.2 µM (active)	–	–	–	–	–
CN(C)C(=O)Nc1cccc(OC(=O)NC(C)(C)C)c1	inactive	inactive	inactive	inactive	inactive	–	inactive	inactive	inactive	inactive	inactive	39.9 µM (active)	inactive	inactive	inactive	inactive	–	–	–
CCCCCBr	inactive	inactive	inactive	inactive	inactive	–	inactive	inactive	inactive	inactive	inactive	inactive	inactive	inactive	inactive	–	–	–	–
CCNC(=O)NC(=O)/C(C#N)=N/OC	inactive	inactive	inactive	inactive	inactive	–	inactive	inactive	inactive	inactive	–	–	inactive	inactive	inactive	–	–	–	–
CCCSP(=S)(OCC)Oc1ccc(SC)cc1 (stereo not given)	inactive	inactive	inactive	inactive	inactive	–	inactive	inactive	inactive	0.399 µM (active)	2.52 µM (active)	2 µM (active)	inactive	25.2 µM (active)	inactive	3.17 µM (active)	–	–	–
CCCCCCCCCCCCN(C)C	inactive	inactive	inactive	inactive	inactive	–	inactive	inactive	inactive	–	inactive	35.6 µM (active)	inactive	inactive	–	inactive	inactive	–	–
Cc1ccccc1	inactive	inactive	inactive	inactive	inactive	–	inactive	inactive	inactive	inactive	inactive	inactive	inactive	inactive	inactive	–	–	inactive	inactive
CCC(C)Cl (stereo not given)	inactive	inactive	inactive	inactive	inactive	–	inactive	inactive	inactive	inactive	inactive	–	inactive	inactive	inactive	–	–	–	–
C#C[C@]1(O)CC[C@H]2[C@@H]3CCC4=CC(=O)CCC4=C3C=C[C@@]21CC	inactive	inactive	26.6 µM (active)	inactive	inactive	-15.2% (inactive)	inactive	inactive	–	2.45 µM (active)	0.776 µM (active)	inactive	–	5.49 µM (active)	–	–	–	–	–
CC(Cc1ccccc1)NCc1ccccc1Cl (stereo not given)	inactive	inactive	inactive	inactive	inactive	–	inactive	inactive	inactive	1.38 µM (active)	inactive	15.5 µM (active)	–	0.174 µM (active)	inactive	–	–	inactive	inactive
NC(=S)c1c(Cl)cccc1Cl	inactive	inactive	inactive	inactive	inactive	–	inactive	inactive	inactive	inactive	–	28.3 µM (active)	inactive	inactive	inactive	28.3 µM (active)	–	–	–
CC1(C)CC(=O)CC(C)(C)N1[O]	inactive	inactive	inactive	inactive	inactive	–	inactive	inactive	inactive	inactive	inactive	inactive	inactive	inactive	inactive	–	–	–	–
O=C(O)C(O)C(O)C(=O)O (stereo not given)	inactive	inactive	inactive	inactive	inactive	–	inactive	inactive	inactive	–	–	–	inactive	–	–	–	–	–	–
COc1ccc(C(O)(c2cncnc2)C2CC2)cc1 (stereo not given)	inactive	inactive	inactive	inactive	inactive	–	inactive	inactive	inactive	20 µM (active)	63.3 µM (active)	–	inactive	–	–	–	–	–	–
O=C(O)CCCOc1ccc(Cl)cc1Cl	inactive	inactive	inactive	inactive	inactive	–	–	–	–	–	–	–	inactive	–	–	–	–	–	–
